A short description of assay [1]: ATG_CRE_CIS: Attagene CIS-FACTORIAL HepG2 Assay for human cAMP Responsive Element (CRE) binding protein 3 (AID 2282926). Conditions: HepG2 CRE cis-reporter, Attagene multiplexed mRNA; actives raise or lower the signal. The procedure, abridged: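 Capillary electrophoresis of 6-FAM-labelled, HpaI-digested PCR products quantified reporter transcripts. These came from HepG2 transiently transfected with cis-element reporters and exposed to test chemicals for 24 hours, with DMSO defining baseline activity.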

Assay [2] deals with CCAAT/enhancer-binding protein beta (Homo sapiens) (UniProt P17676). Put plainly: ATG_C_EBP_CIS: Attagene CIS-FACTORIAL HepG2 Assay for human CCAAT/Enhancer Binding Protein (C/EBP) beta (AID 2282927). As to conditions: HepG2 Attagene cis-factorial transcription factor reporter; actives raise or lower the signal. The procedure, abridged: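 Endogenous transcription factor activity in human liver HepG2 cells is inferred from induction of a CEBPB-linked reporter mRNA. Exposure lasts 24 h; activity is fitted in both directions relative to DMSO.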

A short description of assay [3]: ATG_CMV_CIS: Attagene CIS-FACTORIAL HepG2 Assay for human CMV (Internal Marker) (AID 2282928).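 Further: endpoint acts as a background internal control marker rather than a target.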 Conditions: HepG2 CMV promoter reporter, transcription factor profiling; actives raise or lower the signal. The procedure, abridged:
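24 h chemical treatment, HepG2 with transient multi-reporter transfection; RNA → oligo(dT) RT → PCR → 6-FAM extension → HpaI digest → CE fluorescence. Bidirectional fit, DMSO negative control.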

The nature of assay [4]: ATG_DR4_LXR_CIS: Attagene CIS-FACTORIAL HepG2 Assay for human Liver X Receptor (LXR), DR4 submotif (AID 2282929). Conditions: HepG2 Attagene DR4 cis-reporter, mRNA transcription; actives raise or lower the signal. The procedure, abridged:
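Cells were transfected with multiple reporter transcription units, exposed to chemicals for 24 hours, then lysed for RNA. Reporter mRNA induction was measured by RT-PCR with capillary electrophoresis detection and fitted in both directions relative to DMSO.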

In assay [5] the target is Aryl hydrocarbon receptor (Homo sapiens) (UniProt P35869). Put plainly: ATG_Ahr_CIS: Attagene CIS-FACTORIAL HepG2 Assay for human Aryl Hydrocarbon Receptor (Ahr) (AID 2282930). Conditions: HepG2 AhR cis-factorial reporter transcription; actives raise or lower the signal. The procedure, abridged: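 Transient MRTU transfection of HepG2 → 24 h compound exposure → total RNA, oligo(dT) RT → PCR, 6-FAM extension, HpaI cut → CE fluorescence. DMSO = baseline; bidirectional curve fit.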

A short description of assay [6]: ATG_AP_1_CIS: Attagene CIS-FACTORIAL HepG2 Assay for human Activator Protein 1 (AP-1) (AID 2282931). As to conditions: HepG2 Attagene cis-factorial AP-1 reporter mRNA; actives raise or lower the signal. The procedure, abridged: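 Endogenous transcription-factor activity in human HepG2 liver cells is read through a cis-promoter reporter transcript, sampled 24 h after dosing. Detection uses RT-PCR with capillary electrophoresis; values come from bidirectional fitting relative to DMSO.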

Assay [7] in a line: ATG_AP_2_CIS: Attagene CIS-FACTORIAL HepG2 Assay for human Activator Protein 2 (AP-2) (AID 2282932). Conditions: HepG2 AP-2 cis-reporter, Attagene transcription factor profiling; actives raise or lower the signal. The procedure, abridged:
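Transiently transfected HepG2 cells are exposed to chemical for 24 h. Reporter transcripts are then measured as fluorescence following RT-PCR and capillary separation, and gain- or loss-of-signal is fitted relative to DMSO.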

Assay [8] is described as follows: ATG_BRE_CIS: Attagene CIS-FACTORIAL HepG2 Assay for human Bone Morphogenetic Protein (BMP) Response Element (BRE) (AID 2282933). As to conditions: HepG2 BMP response element reporter, Attagene transcription factor profiling; actives raise or lower the signal. The procedure, abridged: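 Fluorescence-labelled reporter cDNA fragments, separated by capillary electrophoresis, gave the signal for this component of a 52-readout multiplex. HepG2 cells were transfected, exposed to chemicals for 24 h, and compared with DMSO using bidirectional fitting.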

Assay [9] concerns the target Transcription factor E2F1 (Homo sapiens) (UniProt Q01094). Put plainly: ATG_E2F_CIS: Attagene CIS-FACTORIAL HepG2 Assay for human E2F Transcription Factor 1 (AID 2282935). Conditions: HepG2 Attagene cis-reporter, E2F reporter RNA transcripts; actives raise or lower the signal. The procedure, abridged: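 Fluorescent RT-PCR products, digested with HpaI for 2 h at 37 C, are separated by capillary electrophoresis. Source RNA comes from transfected HepG2 cultures treated for 24 h.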

A short description of assay [10]: ATG_E_Box_CIS: Attagene CIS-FACTORIAL HepG2 Assay for human Enhancer Box (E-box) (AID 2282936). As to conditions: HepG2 E-box cis-reporter transcription, actives raise or lower the signal. The procedure, abridged:
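Fluorescent reporter fragments separated by capillary electrophoresis gave the signal; mRNA came from HepG2 cells transfected with cis-element reporters and treated 24 h. Curves fitted bidirectionally relative to DMSO controls.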

Assay [11] is described as follows: ATG_M_61_CIS: Attagene CIS-FACTORIAL HepG2 Assay for M61 Transcription Factor (Internal Marker) (AID 2282937). Conditions: HepG2 Attagene CIS-FACTORIAL M61 internal marker reporter; actives raise or lower the signal. The procedure, abridged:
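Cells were transfected with reporter units under cis-regulatory promoters, treated with chemicals for 24 h, then lysed for RNA. Reporter transcripts were quantified by RT-PCR and capillary electrophoresis, and activity was fitted bidirectionally against DMSO.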

Assay [12] is described as follows: ATG_EGR_CIS: Attagene CIS-FACTORIAL HepG2 Assay for human Early Growth Response 1 (EGR1) (AID 2282938). Conditions: HepG2 Attagene CIS-FACTORIAL EGR reporter mRNA; actives raise or lower the signal. The procedure, abridged:
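Endogenous TF activity in HepG2 liver cells was gauged through cis-promoter reporter constructs transiently transfected. After 24 h dosing, reporter mRNA was quantified by RT-PCR and capillary electrophoresis, and curves fitted in both directions versus DMSO.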

Assay [13] in a line: ATG_M_19_CIS: Attagene CIS-FACTORIAL HepG2 Assay for M19 Transcription Factor (Internal Marker) (AID 2282939). Conditions: HepG2 Attagene CIS-FACTORIAL M19 internal marker reporter; actives raise or lower the signal. The procedure, abridged:
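HepG2, MRTU transient transfection, 24 h dosing. Total RNA → RT-PCR → 6-FAM primer extension → HpaI digest → CE fluorescence. Bidirectional curve fit, DMSO negative control.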

Assay [14] is described as follows: ATG_Ets_CIS: Attagene CIS-FACTORIAL HepG2 Assay for human Erythroblast Transformation Specific (ETS) (AID 2282941). Conditions: HepG2 ETS cis-reporter transcription, actives raise or lower the signal. The procedure, abridged: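 Cis-regulated reporter mRNA induction in HepG2 (transient transfection), 24 h exposure, RT-PCR plus capillary electrophoresis detection; DMSO serves as negative control and baseline.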

For assay [15], the target named is Hepatocyte nuclear factor 3-beta (Homo sapiens) (UniProt Q9Y261). Put plainly: ATG_FoxA2_CIS: Attagene CIS-FACTORIAL HepG2 Assay for human Forkhead box A2 (FOXA2) (AID 2282942). As to conditions: HepG2 cis-reporter transcription factor activity, 24 h; actives raise or lower the signal. The procedure, abridged:
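Endogenous transcription factor activity was read in HepG2 cells carrying transiently transfected cis-promoter reporter units. After 24 h dosing, reporter mRNA was quantified by RT-PCR and capillary electrophoresis, and values fitted bidirectionally versus DMSO.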

Assay [16] can be described thus: ATG_FoxO_CIS: Attagene CIS-FACTORIAL HepG2 Assay for human Forkhead box O (FoxO) (AID 2282943). Conditions: HepG2 Attagene cis-reporter, FoxO element, mRNA; actives raise or lower the signal. The procedure, abridged:
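HepG2, transient MRTU transfection (cis element, endogenous TFs). Dose 24 h. TriZol RNA → oligo(dT) RT → PCR → 6-FAM primer extension → HpaI cut → CE. Gain/loss vs DMSO.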

A short description of assay [17]: ATG_GATA_CIS: Attagene CIS-FACTORIAL HepG2 Assay for human GATA Binding Protein (AID 2282944). Conditions: HepG2 GATA cis-element reporter, Attagene multiplex mRNA; actives raise or lower the signal. The procedure, abridged: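 Cells: HepG2, transiently transfected with cis-regulated reporter transcription units. Exposure: 24 h. Detection: RT-PCR plus capillary electrophoresis of FAM-labeled fragments. Analysis: bidirectional, DMSO as baseline.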

A short description of assay [18]: ATG_GLI_CIS: Attagene CIS-FACTORIAL HepG2 Assay for human Zinc Finger Protein GLI1 (AID 2282945). As to conditions: HepG2, Attagene cis-factorial reporter mRNA, GLI element; actives raise or lower the signal. The procedure, abridged: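 Bidirectional curve fits relative to DMSO, using reporter mRNA levels from RT-PCR plus capillary electrophoresis. Cells were HepG2 transiently carrying cis-regulated reporter constructs, harvested 24 h after dosing.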

Assay [19] can be described thus: ATG_ERE_CIS: Attagene CIS-FACTORIAL HepG2 Assay for Estrogen Response Element (ERE) (AID 2282940). As to conditions: HepG2 ERE cis-reporter, Attagene RNA transcript; actives raise or lower the signal. The procedure, abridged:
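After a 24 h chemical treatment, RNA from reporter-transfected HepG2 cells is reverse-transcribed, PCR-amplified and fluorescently labelled. Fragments separated by capillary electrophoresis give reporter signal; DMSO serves as negative control.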

Assay [20] has as its target Bile acid receptor (Homo sapiens) (UniProt Q96RI1). Put plainly: ATG_IR1_CIS: Attagene CIS-FACTORIAL HepG2 Assay for human Nuclear Receptor Subfamily 1 Group H Member 4 (NR1H4), IR1 submotif (AID 2282946). Conditions: IR1 reporter transcription, actives raise or lower the signal. The procedure, abridged:
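HepG2 cells transiently transfected with multiplexed cis-element reporter units read endogenous transcription factor activity. After 24 h compound exposure, reporter mRNA was quantified by RT-PCR, fluorescent labelling, HpaI digestion and capillary electrophoresis; bidirectional fitting versus DMSO baseline.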

Each structure is given as a SMILES string. Calls of active or inactive are those of the source. How the source made its calls: active means hit-call score of the fitted dose curve at least 0.9, where 1 is the maximum; inactive means score below 0.9.

As usually defined, the AC50 is the midpoint of the concentration-response curve, whichever way the signal moves.

Sequence of Bile acid receptor (Homo sapiens) (Q96RI1 whole entry, looked up): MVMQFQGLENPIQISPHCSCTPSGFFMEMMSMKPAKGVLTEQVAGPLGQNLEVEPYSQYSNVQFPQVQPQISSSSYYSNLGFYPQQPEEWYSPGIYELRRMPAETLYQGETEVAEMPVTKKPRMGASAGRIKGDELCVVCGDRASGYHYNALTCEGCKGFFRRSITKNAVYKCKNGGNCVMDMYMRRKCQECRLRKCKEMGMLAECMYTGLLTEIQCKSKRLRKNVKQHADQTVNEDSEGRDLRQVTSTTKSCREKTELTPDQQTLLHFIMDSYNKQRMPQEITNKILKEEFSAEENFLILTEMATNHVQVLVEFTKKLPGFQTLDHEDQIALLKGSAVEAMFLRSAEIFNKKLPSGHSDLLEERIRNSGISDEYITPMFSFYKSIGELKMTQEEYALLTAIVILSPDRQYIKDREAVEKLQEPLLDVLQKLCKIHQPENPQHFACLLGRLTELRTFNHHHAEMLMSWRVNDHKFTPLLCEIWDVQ
Sequence of CCAAT/enhancer-binding protein beta (Homo sapiens) (P17676 whole entry, looked up): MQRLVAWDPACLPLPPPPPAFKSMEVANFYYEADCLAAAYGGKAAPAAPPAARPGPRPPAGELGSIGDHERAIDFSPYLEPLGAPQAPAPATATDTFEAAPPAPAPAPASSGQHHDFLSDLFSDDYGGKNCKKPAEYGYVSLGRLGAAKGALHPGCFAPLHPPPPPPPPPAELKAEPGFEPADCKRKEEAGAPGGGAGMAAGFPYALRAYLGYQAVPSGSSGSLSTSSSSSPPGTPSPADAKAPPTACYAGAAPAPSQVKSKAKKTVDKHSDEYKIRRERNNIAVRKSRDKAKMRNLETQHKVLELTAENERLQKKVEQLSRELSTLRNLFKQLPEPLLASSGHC
Sequence of Transcription factor E2F1 (Homo sapiens) (Q01094 whole entry, looked up): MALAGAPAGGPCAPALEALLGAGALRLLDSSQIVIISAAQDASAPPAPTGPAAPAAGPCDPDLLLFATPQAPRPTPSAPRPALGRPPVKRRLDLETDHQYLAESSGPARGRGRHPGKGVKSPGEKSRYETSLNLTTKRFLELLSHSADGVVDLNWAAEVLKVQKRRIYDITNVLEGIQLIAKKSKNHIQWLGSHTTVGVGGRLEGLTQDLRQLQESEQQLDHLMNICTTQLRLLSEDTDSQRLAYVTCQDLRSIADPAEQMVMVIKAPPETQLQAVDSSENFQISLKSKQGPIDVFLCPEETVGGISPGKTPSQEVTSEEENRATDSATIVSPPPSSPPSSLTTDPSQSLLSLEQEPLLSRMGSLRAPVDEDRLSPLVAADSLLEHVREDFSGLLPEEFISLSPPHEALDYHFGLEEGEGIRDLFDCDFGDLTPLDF
Sequence of Hepatocyte nuclear factor 3-beta (Homo sapiens) (Q9Y261 whole entry, looked up): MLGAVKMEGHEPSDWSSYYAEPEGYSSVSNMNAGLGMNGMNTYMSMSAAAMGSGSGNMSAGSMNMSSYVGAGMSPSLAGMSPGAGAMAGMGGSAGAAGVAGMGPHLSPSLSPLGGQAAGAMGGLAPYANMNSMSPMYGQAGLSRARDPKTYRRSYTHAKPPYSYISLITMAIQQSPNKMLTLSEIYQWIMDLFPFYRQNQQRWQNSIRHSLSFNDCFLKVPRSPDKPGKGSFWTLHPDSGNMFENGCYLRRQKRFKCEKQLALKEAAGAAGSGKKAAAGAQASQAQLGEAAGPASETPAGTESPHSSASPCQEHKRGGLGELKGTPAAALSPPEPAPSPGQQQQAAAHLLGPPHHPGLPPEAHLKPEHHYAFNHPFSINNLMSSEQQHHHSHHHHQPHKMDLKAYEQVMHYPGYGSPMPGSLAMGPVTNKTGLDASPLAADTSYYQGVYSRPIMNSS
Sequence of Aryl hydrocarbon receptor (Homo sapiens) (P35869 whole entry, looked up): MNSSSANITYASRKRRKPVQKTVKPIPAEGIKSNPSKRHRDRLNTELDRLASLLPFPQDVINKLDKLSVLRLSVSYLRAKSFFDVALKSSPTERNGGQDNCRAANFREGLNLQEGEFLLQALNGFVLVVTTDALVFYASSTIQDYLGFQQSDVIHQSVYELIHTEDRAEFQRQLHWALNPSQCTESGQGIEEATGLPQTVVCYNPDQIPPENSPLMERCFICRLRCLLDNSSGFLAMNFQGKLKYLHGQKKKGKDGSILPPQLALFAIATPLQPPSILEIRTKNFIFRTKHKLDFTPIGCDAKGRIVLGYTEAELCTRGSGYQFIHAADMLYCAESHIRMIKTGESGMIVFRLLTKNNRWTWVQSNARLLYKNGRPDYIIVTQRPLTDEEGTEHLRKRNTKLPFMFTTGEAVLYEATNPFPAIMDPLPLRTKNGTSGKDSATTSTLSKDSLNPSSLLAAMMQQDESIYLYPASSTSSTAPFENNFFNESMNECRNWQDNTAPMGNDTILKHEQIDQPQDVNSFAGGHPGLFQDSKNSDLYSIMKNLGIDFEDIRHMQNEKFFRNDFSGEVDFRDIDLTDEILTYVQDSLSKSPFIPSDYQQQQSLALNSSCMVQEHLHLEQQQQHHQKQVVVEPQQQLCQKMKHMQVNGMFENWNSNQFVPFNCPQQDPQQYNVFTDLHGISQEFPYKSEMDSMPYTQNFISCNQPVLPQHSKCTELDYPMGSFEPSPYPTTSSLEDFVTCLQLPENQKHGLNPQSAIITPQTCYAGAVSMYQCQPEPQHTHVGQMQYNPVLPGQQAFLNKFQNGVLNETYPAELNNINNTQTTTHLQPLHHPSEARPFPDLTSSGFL

`N[C@@H](Cc1c[nH]c2ccccc12)C(=O)O`: the result in assay [1], in assay [2], in assay [3], in assay [4], in assay [6] and in assay [7] was inactive. Also, the molecule was called inactive in assay [8], in assay [9], in assay [10], in assay [11], in assay [12] and in [13]. Also, the call in assay [14], in [15], in assay [16], in [17] and in assay [18] was inactive. Also, the AC50 in [5] was 24 µM (active).

Regarding `CCCCCCC(CCCCCCCCCCC(=O)OCC(COC(C)=O)OC(C)=O)OC(C)=O` (stereo not given), the call in [1], in assay [2], in assay [4], in [5], in [6] and in [7] was inactive. Moreover, the molecule was classed as inactive in [8], in [9], in [10], in assay [11], in [12] and in [13]. The molecule was called inactive in [19], in assay [14], in assay [15], in [16], in assay [17] and in assay [18]. The outcome in assay [20] was inactive. Further, the concentration at half-maximal activity (AC50) in assay [3] is 35.6 µM (active).

Consider `CCCCC(CC)CO` (stereo not given), for which the molecule was called inactive in assay [1], in [2], in assay [3], in assay [4], in assay [5] and in assay [6]. In addition, the molecule was classed as inactive in assay [7], in assay [8], in [9], in assay [10], in assay [11] and in assay [12]. In addition, the call in assay [13], in assay [14], in assay [15], in assay [16], in [17] and in assay [18] was inactive. For the same molecule, the molecule was classed as inactive in assay [20].

Turning to `NCCOCCOCCN`, the result in assay [1], in assay [2], in [3], in assay [4], in assay [5] and in assay [6] was inactive. Further, the molecule was classed as inactive in [7], in assay [8], in [9], in [10], in assay [11] and in assay [12]. Besides, the molecule was classed as inactive in assay [13], in assay [14], in assay [15], in assay [16], in assay [17] and in [18].

With `O=C1NC(=O)C(c2ccccc2)(c2ccccc2)N1`, the result in [1], in [2], in [3], in [4], in [6] and in assay [7] was inactive. Also, the molecule was classed as inactive in [8], in [9], in [10], in [11], in assay [12] and in assay [13]. Moreover, the result in assay [14], in [15], in assay [16], in assay [17] and in assay [18] was inactive. Further, the AC50 in assay [5] is 59.3 µM (active).

For `CCCCC(CC)COP(=O)(OCC(CC)CCCC)OCC(CC)CCCC` (stereo not given), the result in [1], in assay [2], in [3], in [4], in assay [6] and in [7] was inactive. Further, the call in assay [8], in [9], in [10], in assay [11], in assay [12] and in assay [13] was inactive. The result in assay [14], in assay [15], in [16], in assay [17], in assay [18] and in assay [20] was inactive. Moreover, the AC50 in assay [5] is 68.9 µM (active).

In the case of `O=C1O[C@H]([C@H](O)CO)C(O)=C1O`, the molecule was classed as inactive in [1], in assay [2], in [3], in assay [4], in assay [5] and in [6]. Further, the outcome in [7], in [8], in assay [9], in assay [10], in assay [11] and in assay [12] was inactive. In addition, the call in [13], in assay [14], in assay [15], in [16], in assay [17] and in assay [18] was inactive.
